This is an account of results in article PMC5540273 (PLoS ONE, 2017).
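Also: KINOMEscan kinase panel screen.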

The first assay deals with EPHA2. The conditions noted are these: concentration: 1 μM, replicates: in singlicate; n = 1.
Take `COc1cc(Nc2nccc(N3CCC(NC(=O)Nc4cccc(C(C)=O)c4)C3)n2)cc(OC)c1OC` (centres unmarked) [GSK1379753]: the “%Inh” value was found to be 0%.

Regarding `CN(C)S(=O)(=O)c1cc(-c2ccc3nccc(-c4cccc(S(N)(=O)=O)c4)c3c2)cnc1N` [GSK1669921], the “%Inh” value was 9%.

Consider `COCCOCCOc1cc2ncc3c4ccc(C#N)cc4[nH]c3c2cc1OC`, for which the “%Inh” value is listed as 33%.

Regarding `Nc1n[nH]c2cnc(-c3ccccc3)cc12` [SB-642124], the “%Inh” value is 16%.

On to `CN1CCN(CCCNc2nccc(-c3c(-c4ccc(F)cc4)nn4cc(C(F)(F)F)ccc34)n2)CC1` [GW621581], for which the “%Inh” value was determined as 0%.

As for `Nc1ncnc2c1nc(-c1ccccc1)n2-c1ccccc1` [SKF-97293], the “%Inh” value was 0%.

As for `Cl.NC(=O)c1cccc(Nc2nccc(Nc3ccc(Oc4c(Cl)cccc4Cl)c(Cl)c3)n2)c1` [GW659009], the “%Inh” value stood at 0%.

In the case of `Cc1ccc(F)c(C(=O)Nc2cccc(-c3nn4ccccc4c3-c3ccnc(Nc4cccc(F)c4)n3)c2)c1F` [GSK361061], the “%Inh” value is given as 26%.

On to `COc1cccc(-c2ccc3c(NC(=O)C4CC4)n[nH]c3n2)c1` [SB-710903], for which the “%Inh” value was 0%.

In the case of `CC(=O)N1CCN(c2ccc(Nc3nccc(-c4sc(C(C)C)nc4-c4cccc(NS(=O)(=O)c5cccc(Cl)c5)c4)n3)cn2)CC1` [GSK1660437], the “%Inh” value came to 3%.

Regarding `C[C@@H]1CC[C@@H](C(=O)Nc2ccccc2)CN1c1cc(-c2ccc3c(N)n[nH]c3c2)nc(N)n1` [GSK2286062], the “%Inh” value was found to be 17%.

As for `Clc1ccc(-c2nn3ncccc3c2-c2ccnc(Nc3ccc4c(c3)OCCO4)n2)cc1` [GW829116], the “%Inh” value was found to be 0%.

With `Cc1ccc(C(=O)N2CC[C@@H](O)C2)cc1-n1c(C)cc(OCc2ccc(F)cc2F)c(Br)c1=O`, the “%Inh” value is reported as 76%.

Consider `CC(=O)Nc1nc2cnc(Nc3cc(NC(=O)c4cccc(C5(C#N)CC5)c4Cl)ccc3C)nc2s1`, for which the “%Inh” value came out at 79%.

For the compound `c1ccc(-c2cnc3nccnn23)cc1` [AH20685], the “%Inh” value worked out at 11%.

As to `CCn1c(-c2nonc2N)nc2c(C#CC(C)(C)O)nc(OC[C@H](N)c3ccccc3)cc21` [GSK943949], the “%Inh” value came to 5%.

Regarding `Cl.Cl.NCC(C(=O)Nc1cc(Br)c(-c2ccnc3[nH]ccc23)s1)c1ccccc1` (centres unmarked) [GSK1269851], the “%Inh” value turned out to be 4%.

Take `COc1cccc(C2=C(Nc3ccc(Cl)c(C(=O)O)c3)C(=O)NC2=O)c1` [SB-390769]: the “%Inh” value was found to be 10%.

In the case of `Cc1cccc(Nc2nc(N[C@H]3CCNC3)ncc2C(N)=O)c1.Cl` [GSK2197149], the “%Inh” value is 0%.

The next assay has as its system EPHA3. As to conditions: concentration: 1 μM, replicates: in singlicate; n = 1.
For `Cc1ccc(C(=O)Nc2ccc(Nc3ccnc4cc(-c5nccs5)ccc34)cc2O)cc1.Cl` [GW494702], the “%Inh” value stood at 0%.

`CC(C)c1nc(-c2cccc(NS(=O)(=O)c3c(F)cccc3F)c2F)c(-c2ccnc(Nc3ccc(N4CCOCC4)nc3)n2)s1` [GSK2008607]: the “%Inh” value is reported as 69%.

In the case of `Cl.c1ccc(-c2ccc3c(Nc4ccc5[nH]ccc5c4)ccnc3c2)nc1` [GW440138], the “%Inh” value is 8%.

Consider `Nc1ncc(-c2cccnc2)c2scc(-c3ccc4c(c3)CCN4C(=O)Cc3ccccc3)c12` [GSK683281], for which the “%Inh” value is on record as 0%.

Turning to `COc1cc(Nc2nccc(-c3c(-c4cccc(NC(=O)c5c(F)cccc5F)c4)nn4ccccc34)n2)cc(OC)c1OC` [GSK323521], the “%Inh” value is 0%.

Turning to `CCc1ccc(-c2ccc3c(c2)-c2c(cnn2C)S(=O)(=O)N3C)cc1`, the “%Inh” value stood at 0%.

`COC(=O)Nc1nc2cc(Oc3ccc(NC(=O)Nc4cc(C(F)(F)F)ccc4F)cn3)ccc2[nH]1.Cl.Cl` [GW681170]: the “%Inh” value is given as 47%.

Take `Cc1occc1-c1ncc(OC[C@@H](N)Cc2c[nH]c3ccccc23)cc1-c1ccc2[nH]nc(C)c2c1.O=C(O)C(F)(F)F` [GSK682037]: the “%Inh” value turned out to be 29%.

With `O=C(Nc1cccc(Oc2ccc3nc(NC(=O)C4CC4)cn3n2)c1)c1ccccc1C(F)(F)F`, the “%Inh” value is on record as 3%.

Consider `CSc1cccc2c(-c3ccncn3)c(-c3ccc(F)cc3)nn12` [GW514786], for which the “%Inh” value came out at 0%.

As to `COc1cc(Nc2ncc3c(C)nc(-c4cc5ccccc5[nH]4)n3n2)cc(OC)c1OC` [GW869516], the “%Inh” value is reported as 7%.

For the compound `O=C(Nc1cccc(-c2nn3ccccc3c2-c2ccnc(Nc3cccc(C(F)(F)F)c3)n2)c1)c1c(F)cccc1F` [GSK292658], the “%Inh” value came to 0%.

Consider `CNC(=O)c1ccccc1Nc1nc(Nc2ccc(N3CCOCC3)cc2)ncc1Cl.Cl` [GSK1576028], for which the “%Inh” value amounted to 76%.

On to `Cl.c1ccc(-c2ccc3c(Nc4ccc5[nH]ncc5c4)ccnc3c2)nc1` [GW440137], for which the “%Inh” value turned out to be 7%.

In the case of `Cl.Cl.NCC(NC(=O)c1cc(-c2ccccc2)c(-c2ccnc3[nH]ccc23)s1)c1ccccc1` (centres unmarked) [GSK1321561], the “%Inh” value is listed as 38%.

Turning to `COc1cc2c(cc1OCCN1CCNCC1)ncc1c3ccc(C#N)cc3[nH]c21`, the “%Inh” value worked out at 0%.

Turning to `CCn1c(-c2nonc2N)nc2c(C#CC(C)(C)O)ncc(OCCCCN)c21.O=C(O)C(F)(F)F.O=C(O)C(F)(F)F` [GSK507274], the “%Inh” value was determined as 38%.

Regarding `COc1cc(Nc2nccc(-c3c(-c4cccc(NC(=O)c5c(F)cccc5F)c4)nn4ncccc34)n2)cc(OC)c1OC` [GSK327238], the “%Inh” value was 42%.

`COc1cc(Nc2nccc(N3CCC(NC(=O)Nc4cccc(C(C)=O)c4)C3)n2)cc(OC)c1OC` (centres unmarked) [GSK1379753]: the “%Inh” value is 0%.

As for `CN(C)S(=O)(=O)c1cc(-c2ccc3nccc(-c4cccc(S(N)(=O)=O)c4)c3c2)cnc1N` [GSK1669921], the “%Inh” value is 0%.

In the case of `COCCOCCOc1cc2ncc3c4ccc(C#N)cc4[nH]c3c2cc1OC`, the “%Inh” value is listed as 0%.

Regarding `Nc1n[nH]c2cnc(-c3ccccc3)cc12` [SB-642124], the “%Inh” value amounted to 0%.

Turning to `CN1CCN(CCCNc2nccc(-c3c(-c4ccc(F)cc4)nn4cc(C(F)(F)F)ccc34)n2)CC1` [GW621581], the “%Inh” value was determined as 0%.

On to `Nc1ncnc2c1nc(-c1ccccc1)n2-c1ccccc1` [SKF-97293], for which the “%Inh” value is reported as 0%.

As for `Cl.NC(=O)c1cccc(Nc2nccc(Nc3ccc(Oc4c(Cl)cccc4Cl)c(Cl)c3)n2)c1` [GW659009], the “%Inh” value turned out to be 0%.

For the compound `Cc1ccc(F)c(C(=O)Nc2cccc(-c3nn4ccccc4c3-c3ccnc(Nc4cccc(F)c4)n3)c2)c1F` [GSK361061], the “%Inh” value worked out at 25%.

Consider `COc1cccc(-c2ccc3c(NC(=O)C4CC4)n[nH]c3n2)c1` [SB-710903], for which the “%Inh” value is 0%.

Turning to `CC(=O)N1CCN(c2ccc(Nc3nccc(-c4sc(C(C)C)nc4-c4cccc(NS(=O)(=O)c5cccc(Cl)c5)c4)n3)cn2)CC1` [GSK1660437], the “%Inh” value is given as 0%.

With `C[C@@H]1CC[C@@H](C(=O)Nc2ccccc2)CN1c1cc(-c2ccc3c(N)n[nH]c3c2)nc(N)n1` [GSK2286062], the “%Inh” value was found to be 2%.

`Clc1ccc(-c2nn3ncccc3c2-c2ccnc(Nc3ccc4c(c3)OCCO4)n2)cc1` [GW829116]: the “%Inh” value came to 0%.

Take `Cc1ccc(C(=O)N2CC[C@@H](O)C2)cc1-n1c(C)cc(OCc2ccc(F)cc2F)c(Br)c1=O`: the “%Inh” value is 42%.

On to `CC(=O)Nc1nc2cnc(Nc3cc(NC(=O)c4cccc(C5(C#N)CC5)c4Cl)ccc3C)nc2s1`, for which the “%Inh” value was determined as 50%.

Regarding `c1ccc(-c2cnc3nccnn23)cc1` [AH20685], the “%Inh” value was 0%.

Regarding `CCn1c(-c2nonc2N)nc2c(C#CC(C)(C)O)nc(OC[C@H](N)c3ccccc3)cc21` [GSK943949], the “%Inh” value was determined as 0%.

`Cl.Cl.NCC(C(=O)Nc1cc(Br)c(-c2ccnc3[nH]ccc23)s1)c1ccccc1` (centres unmarked) [GSK1269851]: the “%Inh” value is reported as 48%.

With `COc1cccc(C2=C(Nc3ccc(Cl)c(C(=O)O)c3)C(=O)NC2=O)c1` [SB-390769], the “%Inh” value was 0%.

On to `Cc1cccc(Nc2nc(N[C@H]3CCNC3)ncc2C(N)=O)c1.Cl` [GSK2197149], for which the “%Inh” value came to 45%.
